Where a name gives a salt, the structure may show the parent alone. Unmarked numbers belong to inactive results.
Experiments:
Conditions in all cases: 20 µM
[1] = system: Haemophilus parainfluenzae; assay: growth AUC normalised to DMSO control (fraction of control); higher = less growth inhibition, active = hit call of the paper
Procedure, shortened: (§1)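 After two anaerobic passages, pathogens were added at a starting OD578 of 0.01 to pre-reduced mGAM plates holding compound at 20 μM with 1% DMSO; hemin and NAD were supplemented for Haemophilus parainfluenzae. Sealed with breathable membranes, plates were read at OD578 hourly for 24 h, in three biological replicates. The trapezoidal rule, applied up to the exponential-to-stationary transition, gave the growth-curve AUC, which was normalised to DMSO controls on the same plate.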

[2] = system: Salmonella enterica typhimurium; assay: as above
Procedure, shortened: as §1

Shigella flexneri = assay: as above
Procedure, shortened: as §1

Vibrio cholerae = assay: as above
Procedure, shortened: as §1

[3] = system: Yersinia pseudotuberculosis; assay: as above
Procedure, shortened: as §1

P. vulgatus RND KO = assay: growth AUC normalised to DMSO control (median) (fraction of control); higher = less growth inhibition, active = hit call of the paper
Procedure, shortened: (§2)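 Anaerobic growth was tracked hourly at OD578 for 24 h in 96-well plates of mGAM seeded at OD578 0.01 with each approved-drug library compound at 20 μM and 1% DMSO. Strains had first been passaged twice overnight without oxygen. Three biological replicates were run. The reported median is the area under the curve, calculated by the trapezoidal rule on curves truncated at entry into stationary phase and normalised to vehicle wells on the same plate.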

P. vulgatus WT = assay: as above
Procedure, shortened: as §2

[4] = system: S. enterica typhimurium WT; assay: as above
Procedure, shortened: as §2

[5] = system: S. enterica typhimurium tolC KO; assay: as above
Procedure, shortened: as §2
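For growth AUC normalised to DMSO control (median) in this document: active when median AUC fell below 0.1.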

Row | SMILES | growth AUC normalised to DMSO control [1] | growth AUC normalised to DMSO control [2] | growth AUC normalised to DMSO control (Shigella flexneri) | growth AUC normalised to DMSO control (Vibrio cholerae) | growth AUC normalised to DMSO control [3] | growth AUC normalised to DMSO control (P. vulgatus RND KO) | growth AUC normalised to DMSO control (P. vulgatus WT) | growth AUC normalised to DMSO control [4] | growth AUC normalised to DMSO control [5]
1 | CCOC(=O)c1cncn1[C@H](C)c1ccccc1 [Etomidate] | 1.02 | 1.01 | 1 | 1.03 | 0.984 | 1.07 | 1.1 | 1 | 0.978
2 | CN1CCC2(C)c3cc(O)ccc3N(C)C12 (single isomer, unassigned; (-)) [(-) Eseroline fumarate salt] | 1.02 | 0.999 | 1.01 | 0.995 | 1.01 | 0.979 | 0.999 | 1.01 | 0.999
3 | CNCC(O)c1ccc(O)cc1 (stereo not given) [Synephrine] | 1.04 | 1.01 | 1.05 | 1.03 | 1.01 | 0.984 | 0.984 | 1 | 0.999
4 | Clc1ccc(C(OCCN2CCCCC2)c2ccccc2)cc1 (stereo not given) [Cloperastine hydrochloride] | 0.833 | 0.992 | 1.03 | 0.954 | 1.03 | 1.01 | 1 | 1 | 0.938
5 | O=c1[nH]c2ccccc2n1C1CCN(CCCC(c2ccc(F)cc2)c2ccc(F)cc2)CC1 [Pimozide] | 0.788 | 0.998 | 1 | 1.07 | 1.02 | 1.14 | 1 | 0.998 | 0.971
6 | CC(O)(CS(=O)(=O)c1ccc(F)cc1)C(=O)Nc1ccc(C#N)c(C(F)(F)F)c1 (stereo not given) [Bicalutamide] | 1.12 | 1.05 | 1.08 | 1.1 | 1.01 | 0.982 | 0.988 | 1.01 | 0.954
7 | S=C(NC1CCCCC1)N1CCC(c2cnc[nH]2)CC1 [Thioperamide maleate] | 0.976 | 0.98 | 0.957 | 0.97 | 0.991 | 1 | 1.01 | 0.997 | 0.996
8 | CCCN1C[C@H](CSC)C[C@@H]2c3cccc4[nH]cc(c34)C[C@H]21 [Pergolide mesylate] | 1 | 0.998 | 0.959 | 0.956 | 1.01 | 0.986 | 0.956 | 0.995 | 0.974
9 | C=C(C)[C@@H]1[C@H]2OC(=O)[C@@H]1[C@]1(O)C[C@H]3O[C@]34C(=O)O[C@H]2[C@]14C [Picrotoxinin] | 1 | 1 | 0.96 | 1 | 0.997 | 1.03 | 1.03 | 1.02 | 1.02
10 | C=CCC1(CC(C)C)C(=O)NC(=O)NC1=O [Butalbital] | 0.978 | 1 | 0.999 | 1.02 | 1 | 0.99 | 0.998 | 0.992 | 1.01
11 | CC(C)[N+](C)(CCC(C(N)=O)(c1ccccc1)c1ccccc1)C(C)C [Isopropamide iodide] | 0.981 | 0.998 | 1 | 1 | 0.991 | 0.995 | 1.02 | 1 | 0.993
12 | CC(=O)OC1CN2CCC1CC2 (stereo not given) [Aceclidine hydrochloride] | 1.02 | 1 | 1.01 | 1.03 | 0.994 | 0.994 | 1.03 | 1.01 | 0.999
13 | C[C@]12CC[C@H](O)C[C@H]1CC[C@@H]1[C@@H]2CC[C@]2(C)[C@@H](C3=CC(=O)OC3)CC[C@]12O [Digitoxigenin] | 1 | 1 | 0.981 | 0.973 | 0.995 | 0.989 | 0.968 | 0.995 | 1
14 | CC(=O)OCC1=C(C(=O)O)N2C(=O)[C@@H](N)[C@H]2SC1 [Cephalosporanic acid, 7-amino] | 0.942 | 0.999 | 0.987 | 0.968 | 0.99 | 0.0227 (active) | 0.0158 (active) | 1 | 0.983
15 | C#C[C@]1(O)CC[C@H]2[C@@H]3CCC4=CC(=O)CCC4=C3C=C[C@@]21CC [Gestrinone] | 1.03 | 0.989 | 1.03 | 1.01 | 1.01 | 1.01 | 1.07 | 1.01 | 0.986
16 | CCN(C(C)=O)c1cccc(-c2ccnc3c(C#N)cnn23)c1 [Zaleplon] | 0.975 | 0.978 | 0.954 | 0.97 | 1 | 1 | 1 | 1 | 0.992
17 | CCNCC(O)c1cccc(O)c1 (stereo not given) [Etilefrine hydrochloride] | 0.987 | 0.976 | 0.987 | 0.995 | 0.979 | 0.997 | 0.995 | 0.993 | 1
18 | C#CCN(C)[C@H](C)Cc1ccccc1 [Selegiline hydrochloride] | 0.985 | 1.02 | 1.05 | 1.01 | 1.03 | 1.03 | 1.05 | 1 | 1.01
19 | NCC(CC(=O)O)c1ccc(Cl)cc1 (stereo not given) [Baclofen] | 1.04 | 1.01 | 1.01 | 1.01 | 0.992 | 1.02 | 1.07 | 1.02 | 0.999
20 | CN(C)C(=O)Oc1cccc([N+](C)(C)C)c1 [Neostigmine bromide] | 1 | 1 | 0.994 | 1.01 | 0.916 | 1 | 0.997 | 1 | 1.01

From the supplement of paper PMC12350171
